These results are taken from ChEMBL document CHEMBL1961873, “Compounds: GSK PKIS; Assays: Nanosyn kinase panel” (2012).

Assay [1] has as its target Dual specificity protein kinase CLK3 (Homo sapiens) (UniProt P49761). As to conditions: at 1 µM.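 Note: each value is the mean inhibition of CLK3.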
Assay [2] concerns the target Dual specificity tyrosine-phosphorylation-regulated kinase 1A (Homo sapiens) (UniProt Q13627). As to conditions: at 0.1 µM.
The target is the same in assay [3]. Particulars: at 1 µM.
Assay [4] concerns the target Dual specificity tyrosine-phosphorylation-regulated kinase 1B (Homo sapiens) (UniProt Q9Y463). As to conditions: at 0.1 µM.
For assay [5] the target is unchanged. Particulars: at 1 µM.
Assay [6] has as its target T1, Dual specificity tyrosine-phosphorylation-regulated kinase 2 (Homo sapiens) (UniProt Q92630).
T1 sequence (whole entry): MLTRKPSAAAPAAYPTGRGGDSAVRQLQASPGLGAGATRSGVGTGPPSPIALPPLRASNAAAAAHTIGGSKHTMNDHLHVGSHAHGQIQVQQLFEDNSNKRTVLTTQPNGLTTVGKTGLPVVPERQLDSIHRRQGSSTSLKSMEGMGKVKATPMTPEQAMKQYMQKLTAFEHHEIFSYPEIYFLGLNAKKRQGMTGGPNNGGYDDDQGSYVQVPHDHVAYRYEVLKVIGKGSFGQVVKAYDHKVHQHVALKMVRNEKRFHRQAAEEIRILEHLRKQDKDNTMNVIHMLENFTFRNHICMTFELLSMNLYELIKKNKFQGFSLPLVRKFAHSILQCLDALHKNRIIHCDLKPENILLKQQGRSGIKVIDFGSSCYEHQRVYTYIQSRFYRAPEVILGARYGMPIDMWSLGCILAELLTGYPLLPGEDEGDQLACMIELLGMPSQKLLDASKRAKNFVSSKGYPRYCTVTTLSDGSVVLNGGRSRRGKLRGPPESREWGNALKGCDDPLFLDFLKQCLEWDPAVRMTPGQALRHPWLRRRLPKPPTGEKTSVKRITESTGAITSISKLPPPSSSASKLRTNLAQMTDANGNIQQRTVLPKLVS
As to conditions: at 0.1 µM.

In assay [7] the target is T1, Dual specificity tyrosine-phosphorylation-regulated kinase 2 (Homo sapiens). As to conditions: at 1 µM.
Assay [8] deals with Glycogen synthase kinase-3 alpha (Homo sapiens) (UniProt P49840). Particulars: at 0.1 µM.
Sequence of Glycogen synthase kinase-3 alpha (Homo sapiens) (P49840 2-483 limits assumed): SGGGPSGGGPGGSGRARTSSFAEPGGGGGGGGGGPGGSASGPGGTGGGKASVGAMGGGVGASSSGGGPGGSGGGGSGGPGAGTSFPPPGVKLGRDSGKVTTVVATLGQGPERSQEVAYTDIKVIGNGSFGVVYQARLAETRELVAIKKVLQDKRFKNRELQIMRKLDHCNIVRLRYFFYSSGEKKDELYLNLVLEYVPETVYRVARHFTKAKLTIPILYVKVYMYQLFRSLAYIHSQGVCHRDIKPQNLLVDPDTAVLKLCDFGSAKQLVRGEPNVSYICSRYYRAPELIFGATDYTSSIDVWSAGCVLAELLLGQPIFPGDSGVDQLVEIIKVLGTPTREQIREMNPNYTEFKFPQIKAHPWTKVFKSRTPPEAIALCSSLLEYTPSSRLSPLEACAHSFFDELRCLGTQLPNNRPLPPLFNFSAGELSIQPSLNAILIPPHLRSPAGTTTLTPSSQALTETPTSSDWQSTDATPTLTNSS
Assay [9] has the same target. Particulars: at 1 µM.
Assay [10] addresses Glycogen synthase kinase-3 beta (Homo sapiens) (UniProt P49841). Particulars: at 0.1 µM.

SMILES strings stand for the structures.

Sequence of Glycogen synthase kinase-3 beta (Homo sapiens) (P49841 whole entry, looked up): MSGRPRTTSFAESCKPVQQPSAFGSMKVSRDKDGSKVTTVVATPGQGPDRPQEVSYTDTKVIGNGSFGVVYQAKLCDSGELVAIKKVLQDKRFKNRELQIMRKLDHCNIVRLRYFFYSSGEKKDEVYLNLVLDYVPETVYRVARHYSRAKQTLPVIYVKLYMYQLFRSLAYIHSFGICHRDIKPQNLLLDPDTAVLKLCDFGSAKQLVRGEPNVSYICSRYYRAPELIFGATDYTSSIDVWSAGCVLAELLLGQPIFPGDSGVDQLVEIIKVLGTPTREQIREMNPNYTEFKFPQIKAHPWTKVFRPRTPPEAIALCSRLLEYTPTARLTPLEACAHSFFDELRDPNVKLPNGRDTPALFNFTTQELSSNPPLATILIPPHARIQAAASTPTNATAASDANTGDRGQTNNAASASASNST
Sequence of Dual specificity protein kinase CLK3 (Homo sapiens) (P49761 whole entry, looked up): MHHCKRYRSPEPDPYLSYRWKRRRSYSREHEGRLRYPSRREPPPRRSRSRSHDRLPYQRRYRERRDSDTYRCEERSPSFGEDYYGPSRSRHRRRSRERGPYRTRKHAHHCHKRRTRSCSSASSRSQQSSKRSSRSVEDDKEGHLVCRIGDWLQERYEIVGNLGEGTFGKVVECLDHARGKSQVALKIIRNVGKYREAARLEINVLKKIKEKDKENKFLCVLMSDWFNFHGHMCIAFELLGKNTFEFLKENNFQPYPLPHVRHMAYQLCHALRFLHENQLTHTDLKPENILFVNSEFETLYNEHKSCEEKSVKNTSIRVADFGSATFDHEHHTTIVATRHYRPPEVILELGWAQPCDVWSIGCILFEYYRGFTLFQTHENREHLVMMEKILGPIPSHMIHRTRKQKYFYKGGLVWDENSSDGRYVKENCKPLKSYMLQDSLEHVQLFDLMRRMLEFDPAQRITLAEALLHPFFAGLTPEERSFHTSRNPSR
Sequence of Dual specificity tyrosine-phosphorylation-regulated kinase 1B (Homo sapiens) (Q9Y463 whole entry, looked up): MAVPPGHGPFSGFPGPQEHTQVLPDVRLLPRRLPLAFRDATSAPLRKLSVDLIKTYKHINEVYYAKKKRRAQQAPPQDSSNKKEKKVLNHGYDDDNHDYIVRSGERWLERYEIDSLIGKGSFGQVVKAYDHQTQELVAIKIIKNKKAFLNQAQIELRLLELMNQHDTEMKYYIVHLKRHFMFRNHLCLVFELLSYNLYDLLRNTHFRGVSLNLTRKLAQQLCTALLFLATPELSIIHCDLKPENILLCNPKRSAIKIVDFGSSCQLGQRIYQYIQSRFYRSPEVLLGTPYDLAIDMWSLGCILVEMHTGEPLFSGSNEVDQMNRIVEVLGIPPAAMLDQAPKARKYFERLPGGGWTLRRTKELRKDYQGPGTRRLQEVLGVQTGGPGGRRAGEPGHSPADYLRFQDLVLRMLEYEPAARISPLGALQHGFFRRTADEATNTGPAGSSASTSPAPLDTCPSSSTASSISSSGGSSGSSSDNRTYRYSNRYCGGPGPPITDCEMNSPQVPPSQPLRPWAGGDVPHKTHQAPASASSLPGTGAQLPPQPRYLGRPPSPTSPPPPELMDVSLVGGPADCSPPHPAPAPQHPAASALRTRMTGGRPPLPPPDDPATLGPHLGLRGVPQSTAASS

`COc1ccc2cc(-c3c(-c4ccncc4)nc(-c4ccc([S+](C)[O-])cc4)n3C)ccc2c1` (stereo not given): the inhibition is 0.67% in [1]; 0.49% in [2]; 3.52% in [3]; -0.23% in assay [4]; 0.37% in assay [5]; 3.31% in assay [6]. The inhibition worked out at 1.71% in [7], 4.07% in assay [8], 11.5% in [9] and 2.47% in assay [10].

As for `COc1cc(C=NNc2ncnc3c2cnn3-c2ccccc2)ccc1O`, the inhibition was 9.46% in [1]; 4.3% in assay [2]; 28.8% in assay [3]; 1.97% in assay [4]; 11% in [5]; 5.08% in assay [6]. The inhibition amounted to 23.7% in assay [7], 47.7% in assay [8], 79.2% in assay [9] and 41.6% in assay [10].

For the molecule `CS(=O)(=O)Nc1ccc(N/C=C2\C(=O)Nc3ccccc32)cc1`, the inhibition was 1.06% in assay [1]; 0.92% in assay [2]; 10.4% in [3]; 3.56% in assay [4]; 13.9% in assay [5]; -1.66% in [6]. Besides, the inhibition in assay [7] is -0.97%; in assay [8] it was 7.94%; in assay [9], 19.6%; in assay [10], 6.71%.

`COC(=O)Nc1nc2cc(Oc3cccc(NC(=O)Nc4cc(C(F)(F)F)ccc4F)c3)ccc2[nH]1`: the inhibition in assay [1] was 0.16%; in [2], -0.01%; in assay [3], 2.54%; in assay [4] it was -0.21%; in [5] it was 1.68%; in [6] it was -0.32%. The inhibition was -0.02% in [7], 1.75% in assay [8], 7.54% in assay [9] and 0.73% in assay [10].

As for `COc1cccc(-n2ncc3c(N/N=C/c4cccc(F)c4)ncnc32)c1`, the inhibition is -0.14% in assay [1]; 2.01% in assay [2]; 25.9% in [3]; -1.44% in assay [4]; 14.9% in [5]; 4.29% in [6]. In addition, the inhibition in [7] is 16.8%; in assay [8], 54.5%; in [9], 75.2%; in [10], 44.7%.

As for `CCn1c(-c2nonc2N)nc2c(C#CC(C)(C)O)nc(CN3CCCC3)cc21`, the inhibition in assay [1] was 0.53%; in assay [2], 1.08%; in assay [3], 2.47%; in [4] it was 0.74%; in assay [5], 2.39%; in assay [6] it was -1.68%. Further, the inhibition is 0.64% in assay [7], 5.1% in assay [8], 21.6% in [9] and 4.97% in assay [10].

On to `c1cnn2ncc(-c3ccnc(Nc4ccc5c(c4)OCCO5)n3)c2c1`, for which the inhibition in [1] turned out to be 52%; in assay [2] it was 79.6%; in [3], 87.6%; in [4], 80.6%; in assay [5], 88.9%; in assay [6], 10.7%. Further, the inhibition in assay [7] came to 50.8%; in assay [8], 75.6%; in [9], 92.5%; in assay [10] it was 74.4%.

Regarding `CCCN1CCC(Oc2cc(Nc3nc(Nc4cccc(F)c4C(N)=O)c4cc[nH]c4n3)c(OC)cc2Cl)CC1`, the inhibition in [1] was 1.7%; in assay [2], 2.64%; in [3], 25.9%; in assay [4], 3.49%; in assay [5], 27.1%; in assay [6], -0.2%. Besides, the inhibition in assay [7] was 0.67%; in assay [8], 3.45%; in assay [9] it was 9.53%; in [10] it was 3.22%.

In the case of `NC(=O)c1ccc(-c2nc(-c3ccccn3)c(-c3ccc4c(c3)OCO4)[nH]2)cc1`, the inhibition was 1.76% in assay [1]; 1.47% in assay [2]; 3.08% in assay [3]; -0.77% in assay [4]; 0.83% in assay [5]; 1.43% in assay [6]. Besides, the inhibition is 1.31% in assay [7], 2.47% in assay [8], 3.92% in assay [9] and 1.88% in assay [10].

`COc1cc2ncn(-c3cc(OCc4ccccc4C(F)(F)F)c(C(N)=O)s3)c2cc1OC`: the inhibition in [1] was -2.17%; in assay [2] it was -1.02%; in [3] it was 2.2%; in [4], -4.5%; in assay [5], -2.84%; in [6], 1.73%. In addition, the inhibition in [7] is 3.25%; in assay [8], 0.16%; in assay [9], 4.9%; in [10], -0.65%.

As to `CCn1c(-c2nonc2N)nc2c(C#CC(C)(C)O)nc(OC[C@@H](N)c3ccccc3)cc21`, the inhibition in assay [1] was 0.8%; in assay [2], -0.38%; in assay [3], 5.33%; in assay [4], 1.06%; in assay [5], 4.19%; in assay [6] it was -1.52%. Moreover, the inhibition in [7] was -0.54%; in assay [8] it was 37.4%; in assay [9] it was 78.5%; in assay [10] it was 32.1%.

`CS(=O)(=O)CCNCc1ccc(-c2ccc3ncnc(Nc4ccc(OCc5ccccc5)c(Cl)c4)c3c2)o1`: the inhibition is -0.47% in assay [1]; 2.24% in assay [2]; 1.73% in assay [3]; 1.31% in assay [4]; 2.67% in [5]; -0.23% in [6]. The inhibition in [7] amounted to 1.41%; in assay [8] it was 1.58%; in assay [9], 4.24%; in assay [10] it was 2.15%.

Take `Cc1nnc(-c2ccc(C)c(-c3ccc(C(=O)Nc4cccc(C#N)c4)cc3)c2)o1`: the inhibition in [1] came out at 1.62%; in assay [2] it was 0.92%; in [3], 3.59%; in assay [4] it was 0.45%; in assay [5] it was 1.21%; in assay [6], 1.13%. Further, the inhibition in [7] was 1.2%; in assay [8] it was 2.41%; in [9], 4.82%; in assay [10] it was 2.45%.

With `CS(=O)(=O)CCNCc1nc(-c2ccc3ncnc(Nc4ccc(F)c(Cl)c4)c3c2)cs1`, the inhibition was determined as 0.43% in assay [1]; 0.63% in assay [2]; 1.24% in [3]; 0.27% in assay [4]; 1.63% in [5]; 0.37% in [6]. Also, the inhibition is 2.12% in assay [7], 1.3% in assay [8], 3.03% in assay [9] and 1.2% in assay [10].

As to `Cc1ccc(NC(=O)c2ccnc(N3CCCC3)c2)cc1-c1ccc(C(=O)NCC2CC2)cc1`, the inhibition in assay [1] was -1.68%; in assay [2], 0.13%; in assay [3] it was 4%; in assay [4] it was -2.86%; in assay [5], -0.97%; in assay [6], 2.77%. Besides, the inhibition came out at 3.11% in assay [7], 1.33% in [8], 5.65% in assay [9] and 0.07% in assay [10].

For the molecule `CCn1c(-c2nonc2N)nc2ccncc21`, the inhibition in assay [1] is 0.52%; in assay [2], 0.1%; in assay [3], 2.88%; in assay [4] it was -0.02%; in assay [5], 0.71%; in assay [6], 1.94%. Besides, the inhibition in assay [7] came out at 2.17%; in assay [8], 0.52%; in assay [9] it was 7.82%; in assay [10] it was 0.08%.
